{
  "source": "paper PMC7862700",
  "about": "“An all-to-all approach to the identification of sequence-specific readers for epigenetic DNA modifications on cytosine”",
  "assay_in_all_cases": "DAPPL (digital affinity profiling via proximity ligation, sequencing); 10 mM Tris-HCl pH 7.5, 50 mM NaCl, 1 mM DTT, 4% glycerol, room temperature, 30 min; GST-TFs on glutathione beads, 16-mer random dsDNA library, 0.1% formaldehyde crosslink after washing; high values mean tight binding",
  "settings_in_all_cases": "protein: recombinant; tags: N-terminal GST; dsDNA, one strand shown",
  "key": {"ELF4": {"molecular_target": "ELF4 (Homo sapiens, UniProt Q99607 1-663)", "sequence (Q99607 whole entry, the tested form may be a part)": "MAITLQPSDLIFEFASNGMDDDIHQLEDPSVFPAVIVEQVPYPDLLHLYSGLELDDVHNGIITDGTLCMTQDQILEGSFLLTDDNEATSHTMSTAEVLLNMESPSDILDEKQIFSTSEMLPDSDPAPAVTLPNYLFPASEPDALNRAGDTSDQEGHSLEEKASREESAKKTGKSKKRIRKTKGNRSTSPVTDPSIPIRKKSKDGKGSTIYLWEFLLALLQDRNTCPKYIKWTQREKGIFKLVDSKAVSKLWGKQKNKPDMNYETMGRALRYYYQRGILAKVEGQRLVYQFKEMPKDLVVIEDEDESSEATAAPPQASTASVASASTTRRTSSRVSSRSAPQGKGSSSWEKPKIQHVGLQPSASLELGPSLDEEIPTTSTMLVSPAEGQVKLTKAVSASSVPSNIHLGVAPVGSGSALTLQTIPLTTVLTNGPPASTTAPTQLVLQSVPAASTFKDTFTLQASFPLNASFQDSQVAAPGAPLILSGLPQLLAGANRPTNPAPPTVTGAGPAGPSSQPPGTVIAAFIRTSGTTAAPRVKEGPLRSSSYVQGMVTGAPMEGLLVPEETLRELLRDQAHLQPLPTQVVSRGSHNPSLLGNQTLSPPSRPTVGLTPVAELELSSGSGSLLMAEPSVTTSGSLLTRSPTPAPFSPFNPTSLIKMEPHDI", "method_in_brief": "(§1)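 Binding signal is each hexamer's read frequency for a factor divided by its frequency in the tag-only sample. The factors were GST-fused human transcription factors from yeast, captured on glutathione beads, DNA-barcoded and pooled with that sample. Pools were incubated with 200 nmole of a random double-stranded 16-mer DNA library in Tris/NaCl/DTT/glycerol buffer at room temperature for 30 min, then washed, crosslinked with 0.1% formaldehyde, proximity-ligated with BsaI/T4 ligase (1 h, 37 °C), PCR-amplified and sequenced on an Illumina NextSeq500.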"}, "ETV2": {"molecular_target": "T1, ETV2 (Homo sapiens, UniProt O00321 1-342)", "T1 sequence": "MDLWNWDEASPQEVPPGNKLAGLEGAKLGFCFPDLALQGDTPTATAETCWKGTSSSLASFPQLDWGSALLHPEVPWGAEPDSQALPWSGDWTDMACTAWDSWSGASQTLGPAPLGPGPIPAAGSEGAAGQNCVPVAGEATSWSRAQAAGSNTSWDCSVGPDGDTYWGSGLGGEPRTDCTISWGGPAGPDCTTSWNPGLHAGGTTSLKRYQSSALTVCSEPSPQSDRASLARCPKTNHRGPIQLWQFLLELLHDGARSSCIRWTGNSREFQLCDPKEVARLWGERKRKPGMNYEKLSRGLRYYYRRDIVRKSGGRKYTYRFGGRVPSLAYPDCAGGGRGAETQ", "method_in_brief": "as §1"}, "ELF3": {"molecular_target": "T2, ELF3 (Homo sapiens, UniProt P78545 1-371)", "T2 sequence": "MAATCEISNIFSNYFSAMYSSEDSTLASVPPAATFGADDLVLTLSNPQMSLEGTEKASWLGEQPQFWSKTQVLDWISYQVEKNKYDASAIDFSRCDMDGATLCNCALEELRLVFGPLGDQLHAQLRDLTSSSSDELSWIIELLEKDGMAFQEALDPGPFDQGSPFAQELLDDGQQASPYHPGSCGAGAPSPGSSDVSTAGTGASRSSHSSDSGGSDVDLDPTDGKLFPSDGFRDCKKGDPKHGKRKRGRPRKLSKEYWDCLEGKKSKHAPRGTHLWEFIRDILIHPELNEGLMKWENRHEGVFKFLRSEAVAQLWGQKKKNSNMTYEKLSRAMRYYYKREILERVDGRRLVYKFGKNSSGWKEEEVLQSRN", "method_in_brief": "as §1"}, "ETV1": {"molecular_target": "ETV1 (Homo sapiens, UniProt P50549 1-477)", "sequence (P50549 whole entry)": "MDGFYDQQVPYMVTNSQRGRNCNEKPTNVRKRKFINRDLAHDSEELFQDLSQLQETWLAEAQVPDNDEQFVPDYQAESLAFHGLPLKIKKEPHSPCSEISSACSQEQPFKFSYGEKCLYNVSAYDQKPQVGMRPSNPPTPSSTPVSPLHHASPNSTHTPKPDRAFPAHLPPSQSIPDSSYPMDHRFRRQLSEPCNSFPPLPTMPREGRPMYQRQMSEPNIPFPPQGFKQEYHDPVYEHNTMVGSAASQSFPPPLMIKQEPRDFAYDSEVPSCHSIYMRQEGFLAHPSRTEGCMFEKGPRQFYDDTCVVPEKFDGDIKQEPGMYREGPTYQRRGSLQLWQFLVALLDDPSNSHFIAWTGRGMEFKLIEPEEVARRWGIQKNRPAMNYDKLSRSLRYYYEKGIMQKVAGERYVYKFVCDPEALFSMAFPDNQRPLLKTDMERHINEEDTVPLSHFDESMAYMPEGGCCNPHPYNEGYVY", "method_in_brief": "as §1"}, "ERF": {"molecular_target": "T3, ERF (Homo sapiens, UniProt P50548 1-548)", "T3 sequence": "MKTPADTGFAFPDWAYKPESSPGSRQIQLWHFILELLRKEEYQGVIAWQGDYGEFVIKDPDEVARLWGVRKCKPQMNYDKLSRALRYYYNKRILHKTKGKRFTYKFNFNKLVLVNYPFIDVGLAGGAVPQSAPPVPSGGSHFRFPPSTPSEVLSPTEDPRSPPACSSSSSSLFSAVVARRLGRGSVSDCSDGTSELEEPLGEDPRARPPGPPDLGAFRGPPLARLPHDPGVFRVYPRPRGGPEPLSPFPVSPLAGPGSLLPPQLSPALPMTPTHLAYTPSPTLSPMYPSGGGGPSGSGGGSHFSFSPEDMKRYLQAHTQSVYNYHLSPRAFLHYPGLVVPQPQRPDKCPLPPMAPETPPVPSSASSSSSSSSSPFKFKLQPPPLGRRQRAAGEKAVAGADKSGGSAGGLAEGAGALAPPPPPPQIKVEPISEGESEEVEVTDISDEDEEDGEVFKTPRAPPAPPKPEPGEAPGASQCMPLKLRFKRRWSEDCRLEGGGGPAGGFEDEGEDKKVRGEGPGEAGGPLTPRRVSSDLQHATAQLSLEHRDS", "method_in_brief": "as §1"}, "ETV3L": {"molecular_target": "T4, ETV3L (Homo sapiens, UniProt Q6ZN32 1-361)", "T4 sequence": "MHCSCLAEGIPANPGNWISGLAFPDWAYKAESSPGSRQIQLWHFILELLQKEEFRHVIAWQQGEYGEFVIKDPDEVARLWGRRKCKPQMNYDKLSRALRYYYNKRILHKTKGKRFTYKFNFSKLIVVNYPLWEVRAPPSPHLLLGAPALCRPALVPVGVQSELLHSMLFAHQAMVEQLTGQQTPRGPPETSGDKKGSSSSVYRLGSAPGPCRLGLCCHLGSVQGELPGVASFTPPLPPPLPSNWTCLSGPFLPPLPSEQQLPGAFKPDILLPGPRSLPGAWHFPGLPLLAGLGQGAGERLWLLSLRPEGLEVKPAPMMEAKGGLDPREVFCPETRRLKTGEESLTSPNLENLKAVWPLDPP", "method_in_brief": "as §1"}, "ETS2": {"molecular_target": "T5, ETS2 (Homo sapiens, UniProt P15036 1-469)", "T5 sequence": "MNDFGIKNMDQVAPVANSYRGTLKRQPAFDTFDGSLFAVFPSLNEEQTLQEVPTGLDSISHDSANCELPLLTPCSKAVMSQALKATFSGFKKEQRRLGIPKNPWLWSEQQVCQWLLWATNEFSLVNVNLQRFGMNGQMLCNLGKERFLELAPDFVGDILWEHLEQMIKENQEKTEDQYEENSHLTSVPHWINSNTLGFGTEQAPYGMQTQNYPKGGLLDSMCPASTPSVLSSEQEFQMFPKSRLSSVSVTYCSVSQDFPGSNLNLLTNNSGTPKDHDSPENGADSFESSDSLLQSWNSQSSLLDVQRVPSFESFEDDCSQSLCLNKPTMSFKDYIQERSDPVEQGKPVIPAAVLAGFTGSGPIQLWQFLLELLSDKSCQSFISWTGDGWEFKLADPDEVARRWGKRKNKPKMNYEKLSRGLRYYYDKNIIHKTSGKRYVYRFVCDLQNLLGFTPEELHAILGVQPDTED", "method_in_brief": "as §1"}, "ETV7": {"molecular_target": "T6, ETV7 (Homo sapiens, UniProt Q9Y603 1-341)", "T6 sequence": "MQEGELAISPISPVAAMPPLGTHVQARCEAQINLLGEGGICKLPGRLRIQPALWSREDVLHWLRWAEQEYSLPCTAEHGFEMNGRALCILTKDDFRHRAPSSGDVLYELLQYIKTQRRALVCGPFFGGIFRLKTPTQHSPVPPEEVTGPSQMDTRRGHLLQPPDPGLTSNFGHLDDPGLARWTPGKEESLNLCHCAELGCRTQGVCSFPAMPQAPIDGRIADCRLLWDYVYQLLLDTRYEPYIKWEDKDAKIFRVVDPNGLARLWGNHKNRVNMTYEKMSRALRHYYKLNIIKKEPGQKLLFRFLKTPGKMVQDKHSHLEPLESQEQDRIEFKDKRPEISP", "method_in_brief": "as §1"}, "ETV3": {"molecular_target": "T7, ETV3 (Homo sapiens, UniProt P41162-2 1-143)", "T7 sequence": "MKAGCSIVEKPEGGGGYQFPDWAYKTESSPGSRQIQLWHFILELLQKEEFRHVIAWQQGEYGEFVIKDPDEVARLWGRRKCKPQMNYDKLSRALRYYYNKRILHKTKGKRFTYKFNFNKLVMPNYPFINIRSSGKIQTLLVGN", "method_in_brief": "as §1"}, "ETV6": {"molecular_target": "ETV6 (Homo sapiens, UniProt P41212 1-452)", "sequence (P41212 whole entry)": "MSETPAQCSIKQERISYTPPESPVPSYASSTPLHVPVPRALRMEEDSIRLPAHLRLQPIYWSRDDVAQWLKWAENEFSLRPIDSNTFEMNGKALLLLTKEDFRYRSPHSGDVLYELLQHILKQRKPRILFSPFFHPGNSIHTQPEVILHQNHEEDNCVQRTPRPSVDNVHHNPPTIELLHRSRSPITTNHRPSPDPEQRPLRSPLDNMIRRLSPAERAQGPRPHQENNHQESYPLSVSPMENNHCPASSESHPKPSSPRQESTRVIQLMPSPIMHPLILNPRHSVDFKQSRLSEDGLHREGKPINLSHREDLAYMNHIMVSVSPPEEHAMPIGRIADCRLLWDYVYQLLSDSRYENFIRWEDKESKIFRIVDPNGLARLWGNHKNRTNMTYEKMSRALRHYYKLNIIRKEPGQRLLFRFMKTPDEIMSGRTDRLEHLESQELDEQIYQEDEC", "method_in_brief": "as §1"}},
  "data": [
    {"sequence": "GTACCC", "values": [
      {"measurement": "binding signal", "setting": "ELF4", "result": "1.06 fold enrichment (6-mer frequency, TF over GST control)"},
      {"measurement": "binding signal", "setting": "ETV2", "result": "1.11 fold enrichment (6-mer frequency, TF over GST control)"},
      {"measurement": "binding signal", "setting": "ELF3", "result": "1.17 fold enrichment (6-mer frequency, TF over GST control)"},
      {"measurement": "binding signal", "setting": "ETV1", "result": "1.11 fold enrichment (6-mer frequency, TF over GST control)"},
      {"measurement": "binding signal", "setting": "ERF", "result": "1.13 fold enrichment (6-mer frequency, TF over GST control)"},
      {"measurement": "binding signal", "setting": "ETV3L", "result": "1.16 fold enrichment (6-mer frequency, TF over GST control)"},
      {"measurement": "binding signal", "setting": "ETS2", "result": "1.12 fold enrichment (6-mer frequency, TF over GST control)"},
      {"measurement": "binding signal", "setting": "ETV7", "result": "1.06 fold enrichment (6-mer frequency, TF over GST control)"},
      {"measurement": "binding signal", "setting": "ETV3", "result": "1.06 fold enrichment (6-mer frequency, TF over GST control)"},
      {"measurement": "binding signal", "setting": "ETV6", "result": "1.13 fold enrichment (6-mer frequency, TF over GST control)"}
    ]}
  ]
}
